The list is not random: actives were taken first. Their share in the collection is about 3.6%.
mHTT-CaM PPI inh: mutant huntingtin-calmodulin interaction inhibitors – biochemical, AlphaScreen, primary screen | inhibition, % at 15 µM | AlphaScreen His-mHTT/GST-CaM binding, luminescence | hit rate 3.6% among 190,000 | P42858;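 further: 0% = both proteins with DMSO and 100% = one protein alone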
Pf apPOL block: Pf-apPOL inhibitors, biochemical, fluorescence; inhibition, % at 10 µM; hit rate 0.25% among 210,000; Recombinant Pf-apPOL, molecular beacon fluorescence, 1.5 h
Active calls of the source: *; i = inactive; . = no result shown; ! = not confirmed by another sample. No stated cut-off is given here; in the data, active means inhibition above about 50%; inactive means the rest.

SMILES	mHTT-CaM PPI inh	Pf apPOL block
Brc1ncnc2nc[nH]c12	-5.5	.
CN(C)c1ccc(Nc2cccc3nccnc23)cc1	61.2*	-8.4
Cc1ccc(NC(=O)CSc2nc3n(n2)C(=O)C(=O)N3)cc1	3.0	93.6*
CCOC(=O)CC[C@@H]1CC[C@]2(CCCN(Cc3cccs3)C2)O1	93.9*	-5.5
O=C1CCN(CCc2ccccc2)CCN1CCSc1ccc(Br)cc1	52.9*	-8.6
O=C1NN(c2ccccc2)C(=O)/C1=C/c1cccc(OCCOc2ccc([N+](=O)[O-])cc2)c1	27.0	2.8
COc1cc(OC)c2c(-c3cccc(-c4cccc(C)c4)c3)cc(=O)oc2c1	-5.9	-7.5
Cc1cccc(CNC(=O)C2CCCN(C(=O)c3cc(C)cc(C)c3)C2)c1 (stereo not given)	3.0	4.4
N#Cc1nc(-c2ccc(Cl)cc2)oc1NCCc1ccccc1	1.0	-0.5
CSc1ccccc1NC(=O)CC1CSc2nccc(=O)n21 (stereo not given)	-15.0	5.0
COc1ccc(N2CC(c3nnc(NC(=O)c4ccccc4F)o3)CC2=O)cc1 (stereo not given)	5.0	-2.7
COc1cccc2cc(C(=O)Nc3ccc(N4CCCN(C(=O)C5CC5)CC4)cc3)oc12	60.6*	4.4
Cc1cc(NC(=O)CSc2nnc(-c3ccco3)c(-c3ccco3)n2)no1	69.0*	-5.1
Cc1ccc2cccc(SCC(=O)Nc3ccc(F)cc3)c2n1	-1.3	-14.3
O=C1C=CC2=C3c4cc(O)c(O)cc4CC3(O)COC2=C1O (stereo not given)	.	50.2*
N#Cc1c(N)nc(SCC(=O)c2ccc(Br)cc2)c(C#N)c1-c1ccc(O)cc1	78.5*!	-1.1
Cc1ccc(C(=O)N2CCC(CCNS(=O)(=O)c3cccc(C#N)c3)CC2)cc1	50.4*	-3.7
Cc1cc(C)nc(N=C(N)Nc2ccc([N+](=O)[O-])cc2)n1	-1.0	1.1
FC(F)(F)c1ccnc(Oc2ccc(C=NNC(=S)Nc3cc(Cl)ccc3Cl)cc2)n1	.	5.4
CC1(C)CC(=O)C2=C(C1)OC1=C(C(=O)CC(C)(C)C1)C2c1ccccc1O	0.8	-1.6
COc1ccccc1[C@H]1C(c2ccccc2)=NN(c2ccccc2)[C@@H]1CO	4.6	-0.8
COc1ccc(C)cc1NC(=O)CCC1CCCN(c2cc(NC3CC3)ncn2)C1 (stereo not given)	10.5	-7.8
CN1C(=O)C(C)(C(=O)NCc2ccc(Br)cc2)Oc2cccnc21 (stereo not given)	-2.1	-4.1
COCCN1C(=O)C(=O)C(=C(O)c2ccccc2)C1c1ccc(I)cc1 (stereo not given)	-5.9	-2.6
COc1cccc2ccc(C3C(=O)c4ccccc4C3=O)nc12	2.0	-3.8
SMILES	mHTT-CaM PPI inh	Pf apPOL block
O=[N+]([O-])c1ccccc1-c1cc(-c2cc(Cl)ccc2O)n[nH]1	100.2*	2.3
COc1ccc(C(=O)N2CCc3c(c(C(=O)NCc4ccccc4)nn3C)C2)c(OC)c1	51.4*	-9.9
COc1ccc(N=Cc2cc3c(cc2[N+](=O)[O-])OCO3)cc1OC	47.0	-2.5
CCn1cc(C2=CCN(C(=O)NCc3ccc(C)cc3)CC2)c2cccnc21	28.5	-4.6
CCN(CC)CCC(c1ccc(OC)cc1)c1c(O)cc(OC)cc1OC (stereo not given)	15.6	-2.4
O=C(Nc1ccc2c(c1)OCO2)C(=O)NC(c1ccccc1)c1ccccc1	-8.5	-7.1
O=S(=O)(c1ccccc1Br)N(Cc1ccccc1)CC(O)COCc1ccccc1 (stereo not given)	98.2*	1.2
COc1ccc(-n2nc3c(c2NC(C)=O)CSC3)cc1	20.0	-3.2
COc1ccc(N=Cc2cc(Br)cc(Cl)c2O)cc1	3.0	-11.4
CC[C@@H]1C(c2cccc(Cl)c2)=NN(c2ccccc2)[C@H]1C(=O)N1CCOC1=O	-60.7	-5.7
Cn1c(/C=C/c2ccco2)nc2ccccc2c1=O	14.3	30.6
O=C(NCCCN1CCCCC1)C1CCCN(c2nnc3ccc(C(F)(F)F)cn23)C1 (stereo not given)	25.7	0.0
Fc1ccc2c(c1)C1C=CCC1C(c1ccc(Cl)cc1)N2 (stereo not given)	75.0*	-0.5
COC(=O)C12CC3CC(CC(NC(=O)c4ccc(=O)oc4)(C3)C1)C2	14.3	66.1*
Cc1ccc(N=Cc2cc3c(cc2[N+](=O)[O-])OCO3)cc1Br	69.0*	-9.4
O=C(c1cnn2cccnc12)N1CCCC1c1ccccc1Cl (stereo not given)	16.9	-0.5
O=c1cc(CO)oc(C(Nc2ccccn2)c2cccc([N+](=O)[O-])c2)c1O (stereo not given)	14.0	9.8
CCOCC(=O)N1CCCC(c2ccnc(Nc3ccc(OC)cc3)n2)C1 (stereo not given)	6.7	-2.4
Cc1cccc(N2CCN(C(=O)c3cn4c(n3)CN(CC(C)C)CC4)CC2)c1C	71.4*	-7.9
O=C(NCc1ccc(C(F)(F)F)cc1)C1CCCN(c2nccc3sccc23)C1 (stereo not given)	9.8	-0.6
CCc1csc(-c2ccc(N3CCN(C(=O)c4cccc(F)c4)CC3)nc2)n1	-2.8	0.2
CCOCCCNC(=O)C1(C)CCC(=O)N1c1ccc(OC)cc1OC (stereo not given)	1.8	-1.6
CC(C)(C)c1ccc(OCC(=O)Nc2ccc3c(c2)OCO3)cc1	-5.3	13.7
CCN(CC)S(=O)(=O)c1ccc(-c2csc(=Nc3ccc(F)cc3)n2CCCO)cc1	51.0*	-2.0
COc1ccc(C(NC(=O)CC(C)C)c2ccc3cccnc3c2O)cc1OC (stereo not given)	24.0	-8.8
SMILES	mHTT-CaM PPI inh	Pf apPOL block
COc1cc(C=Nc2ccc(NC(C)=O)cc2)cc(OC)c1OC	-1.0	2.4
Cc1[nH]n(-c2ccccc2)c(=O)c1C(c1ccco1)c1c(C)[nH]n(-c2ccccc2)c1=O	54.0*	-6.9
COc1cccc2c1OC1(C=C2)N(C)c2ccc([N+](=O)[O-])cc2C1(C)C (stereo not given)	8.0	4.7
Cc1ccc(CC(=O)N2CCc3c(c(C(=O)NCc4ccc(Cl)cc4)nn3C)C2)cc1	78.5*	-6.0
Cc1ccc(C2Nc3ccc4ncccc4c3C3=C2C(=O)CCC3)cc1 (stereo not given)	1.0	-7.1
CC(=O)Nc1c2ccc([N+](=O)[O-])cc2n2c(C)nc3ccc(Cl)cc3c12	-2.0	-5.4
COCCN=C1Nc2ccccc2NC12CCCN(C(=O)c1ccncc1)C2 (stereo not given)	-1.6	-2.9
CCOc1ccc(C=C2C(=O)c3ccccc3C2=O)cc1OC	11.0	-4.2
O=C1c2ccccc2C(=O)c2c1oc1c3c(ccc21)OCN(C1CCCCC1)C3	83.9*	26.9
CCC(C)NC(=O)CSc1nc2n[nH]c(C)c2c(=N)n1-c1ccc(C)cc1 (stereo not given)	54.0*	2.1
CCOC(Cn1c(SCC(=O)Nc2ccc(C)cc2)nc2ccccc2c1=O)OCC	-1.0	-5.9
Cc1cc2c(c(C)c1Cl)[C@H](c1ccc3c(c1)OCO3)C[C@@H](c1ccccc1)O2	10.0	-6.6
Cc1ccccc1/C=C1/SC(=Nc2ccccc2)NC1=O	48.0	-1.3
CCN(CC)Cc1cc(Cl)c2cccnc2c1O	100.0*	0.0
COc1cc(N=Cc2nc(-c3ccccc3F)oc2O)c(C(=O)O)cc1OC	0.0	2.1
O=C(Nc1ccc(O)c(-c2nc3ccccc3s2)c1)c1cccc(F)c1	3.8	3.8
Cn1nc(COCc2ccccc2)c2c1CCN(S(=O)(=O)c1ccc3c(c1)CCC3)C2	56.5*	-1.7
CCOc1cc(/C=C2/SC(=Nc3ccccc3)NC2=O)ccc1OC	26.0	6.3
O=[N+]([O-])c1ccc(C=C(c2nnnn2-c2ccccc2)c2nnnn2-c2ccccc2)cc1	25.4	-5.0
Cc1ccsc1C1C2=C(CCCC2=O)Nc2ncnn21 (stereo not given)	-4.0	-3.4

Assay outcomes deposited in PubChem BioAssay by University of Kansas High Throughput Screening Laboratory.
